The results in this text go back to PubChem BioAssay (NCI).

This is part of a sample that, as a whole, favours compounds with a hit. Of some 83,000 tested, about 20% had one in any assay.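 Activity criterion: percent growth below 10, measured after cells in 96-well plates were exposed to a single compound concentration for 48 hours.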 A number with no mark means an inactive call. Active and inactive are the calls of the source.

Some test systems named below: T-47D breast; MDA-MB-435 melanoma; SW-620 colon; MCF7 breast; HCT-116 colon; HCC-2998 colon; KM12 colon.
Common to all, as to assay: NCI-60 one-dose screen, 48 h (100 = growth as untreated, 0 = no growth, -100 = all killed)
Common to all, as to conditions: 10 µM

For the molecule `COc1ccc(Cl)cc1Nc1nc(C(F)(F)F)ccc1C(=O)N/N=C/c1ccc(Cl)cc1`, the growth with T-47D breast was 37.6%; with MDA-MB-435 melanoma, 59.2%; in the experiment with SW-620 colon, 30.9%; in the experiment with MCF7 breast, 23.6%; with HCT-116 colon, 21.4%; with HCC-2998 colon it was 59.4%.
For the molecule `CN(C)CCCSc1ccccc1NC1=C(Cl)C(=O)C(Nc2ccccc2SCCCN(C)C)=C(Cl)C1=O`, the growth was -42.8% (active) in the experiment on T-47D breast; 92.1% in the experiment on MDA-MB-435 melanoma; -34.3% (active) in the experiment on SW-620 colon; -50% (active) in the experiment with MCF7 breast; 4.82% (active) with HCT-116 colon; 103% in the experiment on HCC-2998 colon. For the same molecule, in the experiment with KM12 colon, the growth is 80.2%.
Turning to `CCN(CC)CCOc1cccc2c1C(=O)c1ccccc1C2=O`, the growth in the experiment on T-47D breast is 107%; in the experiment with MDA-MB-435 melanoma it was 100%; with SW-620 colon it was 87.6%; with MCF7 breast, 92.1%; with HCT-116 colon, 70.4%; in the experiment on HCC-2998 colon it was 102%. Further, the growth with KM12 colon is 98%.
For the molecule `COc1cc(-c2nn(-c3cccc(NC(=O)CCN4CCN(c5ccccc5)CC4)c3)cc2-c2ccncc2)ccc1Cl`, the growth with T-47D breast is 17.5%; with MDA-MB-435 melanoma it was 16.8%; in the experiment on SW-620 colon it was 24.5%; in the experiment with MCF7 breast it was 12.6%; in the experiment with HCT-116 colon, 11.8%; with HCC-2998 colon, 28.5%. Moreover, in the experiment with KM12 colon, the growth was 13.3%.
Turning to `Cc1ccc(NCCNCC(C)(C)O)c2c(=O)c3ccc(Cl)cc3sc12`, the growth in the experiment with T-47D breast is 27.4%; in the experiment with MDA-MB-435 melanoma it was -84.5% (active); with SW-620 colon, -80.1% (active); in the experiment on MCF7 breast, -73.2% (active); with HCT-116 colon, -61.6% (active); with HCC-2998 colon, -52.8% (active). Further, the growth with KM12 colon was 8.21% (active).
Take `CC(=O)OC1C=CC(OC(C)=O)O1` (stereo not given): the growth in the experiment with T-47D breast is 88.1%; in the experiment with MDA-MB-435 melanoma, 96%; in the experiment with SW-620 colon, 82%; with MCF7 breast, 87.9%; with HCT-116 colon, 84.3%; with HCC-2998 colon, 103%. Besides, the growth in the experiment on KM12 colon was 101%.
On to `Cc1ccc(NCCN(C)CC(C)O)c2c(=O)c3ccc(Cl)cc3sc12` (stereo not given), for which the growth is 49.7% with T-47D breast; -49% (active) with MDA-MB-435 melanoma; -46.4% (active) in the experiment on SW-620 colon; 17.4% with MCF7 breast; -48.8% (active) in the experiment with HCT-116 colon; 18% in the experiment with HCC-2998 colon. For the same molecule, the growth with KM12 colon was 43.7%.
Take `CC(CN(C)C)Oc1ccccc1NC1=C(Cl)C(=O)C(Nc2ccccc2OC(C)CN(C)C)=C(Cl)C1=O` (stereo not given): the growth was -42% (active) in the experiment with T-47D breast; -71% (active) in the experiment with MDA-MB-435 melanoma; -66.5% (active) with SW-620 colon; -47% (active) with MCF7 breast; -70.3% (active) with HCT-116 colon; -87.4% (active) in the experiment with HCC-2998 colon. The growth in the experiment with KM12 colon is -1.19% (active).
For the molecule `CCOC(=O)C1=CSC2=NC3=C(CCC/C3=C\c3cc(OC)c(OC)c(OC)c3)C(c3cc(OC)c(OC)c(OC)c3)N12` (stereo not given), the growth with T-47D breast is 88.9%; in the experiment with MDA-MB-435 melanoma it was 21%; with SW-620 colon it was 44.9%; with MCF7 breast, 29.9%; in the experiment on HCT-116 colon, 19.2%; in the experiment on HCC-2998 colon, 75.1%. Besides, in the experiment with KM12 colon, the growth is -21.8% (active).
With `CN(C)CCCOc1ccc(NC2=C(Cl)C(=O)C(Nc3ccc(OCCCN(C)C)cc3)=C(Cl)C2=O)cc1`, the growth in the experiment on T-47D breast was -39.3% (active); with MDA-MB-435 melanoma it was -89% (active); in the experiment on SW-620 colon it was -58.4% (active); in the experiment with MCF7 breast, -49.4% (active); with HCT-116 colon it was -86.9% (active); with HCC-2998 colon, -90.6% (active). The growth in the experiment with KM12 colon is -63% (active).
For the molecule `Cc1cc(Br)nnc1Br`, the growth with T-47D breast was 90.1%; in the experiment on MDA-MB-435 melanoma, 114%; in the experiment with SW-620 colon it was 109%; in the experiment with MCF7 breast, 103%; with HCT-116 colon, 106%; in the experiment on HCC-2998 colon, 108%. The growth in the experiment on KM12 colon was 96.6%.
In the case of `O=C1NC(=O)c2c(CCCSc3nc4ccccc4c(=O)n3CCc3ccccc3)cccc21`, the growth with T-47D breast is 79.1%; in the experiment on MDA-MB-435 melanoma, 85.6%; in the experiment with SW-620 colon, 98.8%; with MCF7 breast, 83.5%; in the experiment with HCT-116 colon, 80%; in the experiment with HCC-2998 colon, 91.9%. Besides, the growth in the experiment with KM12 colon was 100%.
Consider `Cc1c2c(nn1C(=O)c1nn(-c3ccc(Cl)cc3)cc1O)-c1ccccc1CC2`, for which the growth is 1.65% (active) with T-47D breast; 34.3% in the experiment on MDA-MB-435 melanoma; 32.4% in the experiment with SW-620 colon; 12.4% in the experiment on MCF7 breast; 7.08% (active) with HCT-116 colon; 9.3% (active) in the experiment on HCC-2998 colon. Further, the growth in the experiment with KM12 colon was 29.5%.
In the case of `O=C(CCCCC(=O)Oc1c(Cl)cc(Cl)cc1[N+](=O)[O-])Oc1c(Cl)cc(Cl)cc1[N+](=O)[O-]`, the growth in the experiment with T-47D breast was 102%; with MDA-MB-435 melanoma it was 103%; with SW-620 colon, 112%; in the experiment on MCF7 breast, 86.3%; in the experiment with HCT-116 colon, 101%; with HCC-2998 colon it was 103%. The growth in the experiment on KM12 colon is 99.7%.
Regarding `C/C=C/CSC(C)(C)C(=O)NC`, the growth is 100% in the experiment with T-47D breast; 106% with MDA-MB-435 melanoma; 104% in the experiment on SW-620 colon; 93.8% in the experiment on MCF7 breast; 91.2% with HCT-116 colon; 101% in the experiment with HCC-2998 colon. Besides, the growth in the experiment on KM12 colon is 102%.
As for `O=S(=O)(Oc1ccc(-c2ccc3sccc3c2)cc1)c1ccc(F)cc1`, the growth in the experiment on T-47D breast is 96%; in the experiment on MDA-MB-435 melanoma, 93.5%; with SW-620 colon, 93.5%; in the experiment with MCF7 breast, 84.8%; in the experiment with HCT-116 colon, 102%; in the experiment with HCC-2998 colon, 86.8%. For the same molecule, the growth in the experiment with KM12 colon is 104%.
Regarding `Cc1ccc(-n2nnnc2N)c(C)c1`, the growth in the experiment on T-47D breast was 112%; in the experiment with MDA-MB-435 melanoma it was 102%; in the experiment on SW-620 colon, 96%; in the experiment on MCF7 breast, 95.9%; with HCT-116 colon it was 98.7%; in the experiment on HCC-2998 colon it was 95%. In the experiment with KM12 colon, the growth is 108%.
As for `COc1ccc(N(C)c2ncnc3occ(C)c23)cc1`, the growth is 67.1% in the experiment with T-47D breast; 7.12% (active) with MDA-MB-435 melanoma; 33.9% with SW-620 colon; 9.66% (active) in the experiment with MCF7 breast; -11.9% (active) in the experiment with HCT-116 colon; 7.26% (active) with HCC-2998 colon. Besides, the growth in the experiment with KM12 colon was -33.2% (active).
